According to the supplement of paper PMC12350171:
Where a name gives a salt, the structure may show the parent alone.

Columns and labels:
Conditions in all cases: 20 µM
[1] = test system: Haemophilus parainfluenzae; experiment: growth AUC normalised to DMSO control (fraction of control); higher = less growth inhibition, active = hit call of the paper
In short: (§1)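 Pathogens passaged twice anaerobically were inoculated at a starting OD578 of 0.01 into pre-reduced mGAM plates with drug at 20 μM and 1% DMSO, sealed with breathable membranes. Haemophilus parainfluenzae medium was supplemented with hemin and NAD. OD578 was read hourly for 24 h, with three biological replicates. Growth-curve AUC was computed by the trapezoidal rule up to the exponential-to-stationary transition and normalised to DMSO controls on the same plate.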

[2] = test system: Salmonella enterica typhimurium; experiment: as above
In short: as §1

Shigella flexneri = experiment: as above
In short: as §1

Vibrio cholerae = experiment: as above
In short: as §1

[3] = test system: Yersinia pseudotuberculosis; experiment: as above
In short: as §1

P. vulgatus RND KO = experiment: growth AUC normalised to DMSO control (median) (fraction of control); higher = less growth inhibition, active = hit call of the paper
In short: (§2)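 For normalised area under the curve, growth curves were truncated at entry into stationary phase, integrated by the trapezoidal rule and divided against vehicle wells on the same plate. The curves came from strains passaged twice overnight without oxygen and then grown in mGAM in 96-well plates at a starting OD578 of 0.01. Each well held an approved-drug library compound at 20 μM with 1% DMSO, and OD578 was read hourly for 24 h in an anaerobic incubator. Values are medians of three biological replicates.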

P. vulgatus WT = experiment: as above
In short: as §2

[4] = test system: S. enterica typhimurium WT; experiment: as above
In short: as §2

[5] = test system: S. enterica typhimurium tolC KO; experiment: as above
In short: as §2

Measured: growth AUC normalised to DMSO control
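Throughout, for growth AUC normalised to DMSO control (median): active when median AUC fell below 0.1.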

CN1[C@@H]2CC[C@H]1C[C@@H](OC1c3ccccc3CCc3ccccc31)C2 [Deptropine citrate]
inactive: [1] 0.95 | [2] 0.993 | Shigella flexneri 0.971 | Vibrio cholerae 0.926 | [3] 0.965 | P. vulgatus RND KO 0.941 | P. vulgatus WT 0.945 | [4] 0.994 | [5] 0.942

C[C@@H]1C[C@@H]([C@H](O)CC2CC(=O)NC(=O)C2)C(=O)[C@@H](C)C1 [Cycloheximide]
inactive: [1] 1.03 | [2] 1 | Shigella flexneri 1.04 | Vibrio cholerae 1.01 | [3] 0.999 | P. vulgatus RND KO 1.01 | P. vulgatus WT 1.01 | [4] 0.999 | [5] 0.999

CC[C@@H](C(N)=O)N1CCCC1=O [Levetiracetam]
inactive: [1] 1.04 | [2] 1.01 | Shigella flexneri 1.03 | Vibrio cholerae 1.05 | [3] 1.01 | P. vulgatus RND KO 1.01 | P. vulgatus WT 1.03 | [4] 1.01 | [5] 1

COc1ccc(CCN2CCC(Nc3nc4ccccc4n3Cc3ccc(F)cc3)CC2)cc1 [Astemizole]
inactive: [1] 1.02 | [2] 1.05 | Shigella flexneri 0.997 | Vibrio cholerae 0.934 | [3] 1.02 | P. vulgatus RND KO 1.01 | P. vulgatus WT 0.986 | [4] 1 | [5] 0.962

CCCC(C)C1(CC)C(=O)NC(=O)NC1=O (stereo not drawn) [Pentobarbital]
inactive: [1] 1.02 | [2] 1.01 | Shigella flexneri 1.05 | Vibrio cholerae 0.999 | [3] 0.986 | P. vulgatus RND KO 1.05 | P. vulgatus WT 1.06 | [4] 1.01 | [5] 0.999

C[C@]12CC[C@H]3[C@@H](CCC4=CC(=O)CC[C@@H]43)[C@@H]1CC[C@@H]2O [Nandrolone]
inactive: [1] 1.99 | [2] 0.995 | Shigella flexneri 0.981 | Vibrio cholerae 0.967 | [3] 0.981 | P. vulgatus RND KO 0.999 | P. vulgatus WT 1.03 | [4] 1.01 | [5] 0.981

C=C1C[C@@H]2[C@H](CC[C@]3(C)C(=O)CC[C@@H]23)[C@@]2(C)C=CC(=O)C=C12 [Exemestane]
inactive: [1] 0.967 | [2] 0.985 | Shigella flexneri 0.953 | Vibrio cholerae 0.964 | [3] 1 | P. vulgatus RND KO 0.978 | P. vulgatus WT 0.969 | [4] 0.996 | [5] 0.935

CCCC[N+]1(C)[C@@H]2C[C@@H](OC(=O)[C@H](CO)c3ccccc3)C[C@H]1[C@@H]1O[C@@H]12 (stereo partly drawn) [N-Butylscopolammonium bromide]
inactive: [1] 1 | [2] 1 | Shigella flexneri 0.993 | Vibrio cholerae 1.01 | [3] 1.02 | P. vulgatus RND KO 1 | P. vulgatus WT 1 | [4] 1 | [5] 0.995

C[N+]12CCC(CC1)C(OC(=O)C(O)(c1ccccc1)c1ccccc1)C2 (stereo not drawn) [Clidinium bromide]
inactive: [1] 0.998 | [2] 0.969 | Shigella flexneri 0.975 | Vibrio cholerae 0.99 | [3] 0.999 | P. vulgatus RND KO 1.03 | P. vulgatus WT 0.999 | [4] 1.02 | [5] 0.997

CN[C@@H]1C[C@@H](c2ccc(Cl)c(Cl)c2)c2ccccc21 [Indatraline hydrochloride]
inactive: [1] 1.04 | [2] 1.02 | Shigella flexneri 1.05 | Vibrio cholerae 1 | [3] 1.02 | P. vulgatus RND KO 0.973 | P. vulgatus WT 1.08 | [4] 0.996 | [5] 0.95

CN1C[C@H](CNC(=O)OCc2ccccc2)C[C@@H]2c3cccc4c3c(cn4C)C[C@H]21 [Metergoline]
inactive: [1] 0.925 | [2] 0.979 | Shigella flexneri 0.973 | Vibrio cholerae 0.893 | [3] 0.993 | P. vulgatus RND KO 0.886 | P. vulgatus WT 0.885 | [4] 0.992 | [5] 0.895

C#C[C@]1(O)CC[C@H]2[C@@H]3CCC4=CC(=O)CCC4=C3C=C[C@@]21CC [Gestrinone]
inactive: [1] 1.03 | [2] 0.989 | Shigella flexneri 1.03 | Vibrio cholerae 1.01 | [3] 1.01 | P. vulgatus RND KO 1.01 | P. vulgatus WT 1.07 | [4] 1.01 | [5] 0.986

COc1ccc(CN2CCNCC2)c(OC)c1OC [Trimetazidine dihydrochloride]
inactive: [1] 1.02 | [2] 0.989 | Shigella flexneri 1.03 | Vibrio cholerae 1.02 | [3] 1.01 | P. vulgatus RND KO 1.01 | P. vulgatus WT 1.01 | [4] 0.997 | [5] 0.994

O=[N+]([O-])O[C@H]1CO[C@H]2[C@@H]1OC[C@H]2O[N+](=O)[O-] [Isosorbide dinitrate]
inactive: [1] 1.07 | [2] 1.03 | Shigella flexneri 1.02 | Vibrio cholerae 1.09 | [3] 1.01 | P. vulgatus RND KO 0.94 | P. vulgatus WT 0.94 | [4] 0.996 | [5] 1.01

Oc1ccc2c3c1O[C@H]1[C@@H](O)CC[C@@]4(O)[C@@H](C2)N(CC2CCC2)CC[C@]314 [Nalbuphine hydrochloride]
inactive: [1] 0.982 | [2] 0.984 | Shigella flexneri 0.974 | Vibrio cholerae 0.984 | [3] 0.905 | P. vulgatus RND KO 0.997 | P. vulgatus WT 0.966 | [4] 0.988 | [5] 0.995

CN1[C@@H]2CC[C@H]1C[C@@H](OC(=O)C(CO)c1ccccc1)C2 (stereo partly drawn) [Atropine sulfate monohydrate]
inactive: [1] 1.06 | [2] 1.01 | Shigella flexneri 1.06 | Vibrio cholerae 1.03 | [3] 1 | P. vulgatus RND KO 1.04 | P. vulgatus WT 1.07 | [4] 1.01 | [5] 0.987

CC(Cc1ccc(O)cc1)NCC(O)c1cc(O)cc(O)c1 (stereo not drawn) [Fenoterol hydrobromide]
inactive: [1] 0.991 | [2] 1.01 | Shigella flexneri 0.962 | Vibrio cholerae 1.01 | [3] 0.998 | P. vulgatus RND KO 1.03 | P. vulgatus WT 1.03 | [4] 1.01 | [5] 1

CC(O)(CS(=O)(=O)c1ccc(F)cc1)C(=O)Nc1ccc(C#N)c(C(F)(F)F)c1 (stereo not drawn) [Bicalutamide]
inactive: [1] 1.12 | [2] 1.05 | Shigella flexneri 1.08 | Vibrio cholerae 1.1 | [3] 1.01 | P. vulgatus RND KO 0.982 | P. vulgatus WT 0.988 | [4] 1.01 | [5] 0.954

O=C(CCCN1CCC2(CC1)C(=O)NCN2c1ccccc1)c1ccc(F)cc1 [Spiperone]
inactive: [1] 0.953 | [2] 0.978 | Shigella flexneri 0.978 | Vibrio cholerae 0.917 | [3] 0.985 | P. vulgatus RND KO 0.98 | P. vulgatus WT 0.988 | [4] 0.995 | [5] 0.979

CN(C)[C@@H]1C(=O)C(C(N)=O)=C(O)[C@@]2(O)C(=O)C3=C(O)c4c(O)cccc4[C@@](C)(O)[C@H]3[C@H](O)[C@@H]12 [Oxytetracycline dihydrate]
active: [1] 0.0523 | [2] 0.00147 | Shigella flexneri 0.015 | Vibrio cholerae 0.0278 | [3] 0.0752 | P. vulgatus RND KO 0.00913 | P. vulgatus WT 0.0112 | [4] 0.0149 | [5] 0.00753

N[C@@H]1C[C@H]1c1ccccc1 [Tranylcypromine hydrochloride]
inactive: [1] 1.04 | [2] 0.999 | Shigella flexneri 1 | Vibrio cholerae 1.01 | [3] 0.959 | P. vulgatus RND KO 1.01 | P. vulgatus WT 1.05 | [4] 1.01 | [5] 1

CN(C)C(=O)Oc1cc(OC(=O)N(C)C)cc(C(O)CNC(C)(C)C)c1 (stereo not drawn) [Bambuterol hydrochloride]
inactive: [1] 0.992 | [2] 1 | Shigella flexneri 0.997 | Vibrio cholerae 1 | [3] 1.02 | P. vulgatus RND KO 1.05 | P. vulgatus WT 1.02 | [4] 1.01 | [5] 1.01

COc1cc([C@@H]2c3cc4c(cc3[C@H](O)[C@H]3COC(=O)[C@H]23)OCO4)cc(OC)c1OC [Podophyllotoxin]
inactive: [1] 1.04 | [2] 0.999 | Shigella flexneri 0.999 | Vibrio cholerae 1.02 | [3] 1.01 | P. vulgatus RND KO 1 | P. vulgatus WT 1.02 | [4] 0.998 | [5] 0.996

C[C@]12CC[C@H](O)C[C@H]1CC[C@@H]1[C@@H]2C[C@@H](O)[C@]2(C)[C@@H](C3=CC(=O)OC3)CC[C@]12O [Digoxigenin]
inactive: [1] 1.01 | [2] 1.03 | Shigella flexneri 0.999 | Vibrio cholerae 1.03 | [3] 0.998 | P. vulgatus RND KO 0.998 | P. vulgatus WT 1.04 | [4] 1.01 | [5] 1

COc1ccc2c(c1)[C@]13CCCC[C@@H]1[C@H](C2)N(C)CC3 [Dextromethorphan hydrobromide monohydrate]
inactive: [1] 1.02 | [2] 0.982 | Shigella flexneri 0.988 | Vibrio cholerae 0.955 | [3] 0.97 | P. vulgatus RND KO 1.02 | P. vulgatus WT 1 | [4] 0.995 | [5] 0.985

CCN(C(C)=O)c1cccc(-c2ccnc3c(C#N)cnn23)c1 [Zaleplon]
inactive: [1] 0.975 | [2] 0.978 | Shigella flexneri 0.954 | Vibrio cholerae 0.97 | [3] 1 | P. vulgatus RND KO 1 | P. vulgatus WT 1 | [4] 1 | [5] 0.992

c1ccc2c(c1)OCC(C1=NCCN1)O2 (stereo not drawn) [Idazoxan hydrochloride]
inactive: [1] 1.01 | [2] 1.02 | Shigella flexneri 1.02 | Vibrio cholerae 1.02 | [3] 0.982 | P. vulgatus RND KO 0.997 | P. vulgatus WT 0.98 | [4] 0.999 | [5] 0.998
